This is an account of results in ChEMBL document CHEMBL3988442, “University of Dundee, Small-Polar-MMV Screening Library” (2021).

Structures are written as SMILES. Hit rate of the full screen: of about 48,000 compounds, about 13,000 (27%) showed an effect of 50% or more. The list shows a part of the results.

In the experiment the test system is Wolbachia pipientis. Put plainly: Anti-Wolbachia Cell-Based Screen. The experiment is classed as functional. More on the design: scale not given: in the data most compounds retested in dose-response had high values. The conditions noted are these: 5 µM.
On to `COc1ccc(CN2CCCC(Cn3nc(C)nc3C)C2)cc1F` (centres undefined), for which the “Percent Effect” value was -3.884%.

Turning to `CCn1nnc2c1CCN(C(=O)c1ccc3c(c1)OCO3)C2COC` (centres undefined), the “Percent Effect” value is -29.17%.

On to `Nc1cc(C(=O)NCC2CCN(CCc3ccccc3)C2)ccn1` (centres undefined), for which the “Percent Effect” value turned out to be -3.918%.

As for `Cc1ccccc1C(=O)NC1CCN(c2cnn(C)c2)C1=O` (centres undefined), the “Percent Effect” value came to -0.04337%.

In the case of `O=C(c1ccc(C2CCCO2)s1)N1Cc2ccccc2C1` (centres undefined), the “Percent Effect” value is -6.563%.

Regarding `COc1cccc(N2CCN(Cc3ncc[nH]3)CC2=O)c1`, the “Percent Effect” value is reported as -4.353%.

Turning to `Cc1cnn(C(C)C(=O)NCC2CCN(c3cnn(C)c(=O)c3)CC2)c1` (centres undefined), the “Percent Effect” value came to -4.842%.

As to `CC(=O)N1N=C(c2ccccc2)OC1C(=O)N(C)CCc1ccccc1` (centres undefined), the “Percent Effect” value amounted to 94.62%.

`CN(C)S(=O)(=O)N1CCC(c2cccc(Cc3ccccc3Cl)n2)CC1`: the “Percent Effect” value was 111.4%.

With `COc1ccc(CNC(=O)CN2CCc3ccccc32)cc1`, the “Percent Effect” value is given as 5.049%.

For `N#Cc1c(Cl)nsc1NCc1ccc(N2CCCC(C(N)=O)C2)cc1` (centres undefined), the “Percent Effect” value worked out at 6.894%.

Consider `Cc1cc(=O)n2nc(Oc3cccc(C(N)=O)c3)sc2n1`, for which the “Percent Effect” value amounted to 92.57%.

As to `COc1c(CNCc2ccccc2-n2ccnc2)c(C)nn1C`, the “Percent Effect” value is reported as -0.9457%.

In the case of `CCc1noc(CN(CCc2ccccc2)C2CCN(C)CC2)n1`, the “Percent Effect” value was 1.802%.

On to `CC(C)Sc1ccc(N2CCN(Cc3ccccn3)CC2)nn1`, for which the “Percent Effect” value is on record as 14.48%.

Consider `COCCN(Cc1ccccn1)C(=O)c1ccc(=O)n(C)c1`, for which the “Percent Effect” value came out at 4.944%.

Take `COC(=O)CCCNC(=O)COc1ccccc1C(F)(F)F`: the “Percent Effect” value was -5.238%.

On to `CC(C)(C)CNCC1(O)CCCN(Cc2ccccc2F)C1=O` (centres undefined), for which the “Percent Effect” value was -15.35%.

`COCCN(C)C(=O)Nc1cc2c(cc1SC)OCCO2`: the “Percent Effect” value is -4.661%.

`OC(COCc1ccccc1)CSc1nnc(C2CC2)n1C1CC1` (centres undefined): the “Percent Effect” value is on record as 6.526%.

Turning to `Cc1cc(C)nc(NC2CCCN(CCCc3ccccc3)C2)n1` (centres undefined), the “Percent Effect” value is on record as 120.4%.

As to `O=C1NCCCCC1SCc1coc(-c2ccccc2)n1` (centres undefined), the “Percent Effect” value is reported as -18.22%.

As for `Cc1cc(C[C@@H]2COC[C@@H]2NC(=O)CN2CCCN(C)CC2)on1`, the “Percent Effect” value amounted to -4.417%.

Consider `Cc1cc(C)nc(N2CCC(c3nnc(CN(C)C)n3C3CC3)CC2)n1`, for which the “Percent Effect” value is listed as -32.06%.

For `O=C1NC2(CCN(C(=O)c3ccnnc3)CC2)CC1c1ccccc1` (centres undefined), the “Percent Effect” value is on record as 95.48%.

With `CN(c1cccc(C#N)c1)S(=O)(=O)c1cc(C(=O)O)ccc1Cl`, the “Percent Effect” value turned out to be -8.921%.

As for `Cc1noc(C)c1CN(C)C(=O)c1cnc(C2CC2)nc1O`, the “Percent Effect” value is given as -11.89%.

Take `O=C(O)C(F)(F)F.O=C1COC2(CCN(Cc3cccs3)CC2)CN1c1cncnc1`: the “Percent Effect” value amounted to 100.5%.

Regarding `c1ccc(-n2ccnc2)c(CNCC2CNc3ccnn3C2)c1` (centres undefined), the “Percent Effect” value stood at -6.615%.

Turning to `COCc1ccccc1C(=O)NCC(O)c1ccc(Cl)s1` (centres undefined), the “Percent Effect” value was determined as 11.9%.

Regarding `CC(C)c1nnc(NC(=O)NCc2ccc(CO)c(F)c2)s1`, the “Percent Effect” value is reported as -3.606%.

On to `Cc1nn(C)c(N(C)C)c1CNCc1ccc(N(C)C)nc1`, for which the “Percent Effect” value was 0.9542%.

`CC(NC(=O)CN1CCN(Cc2ccc(Br)s2)CC1)c1ccccc1` (centres undefined): the “Percent Effect” value amounted to -2.941%.

Regarding `O=c1[nH]cc(N2CCCCC2)c(=O)[nH]1`, the “Percent Effect” value was determined as 67.95%.

As to `CNC(=O)c1noc(CN2CC[C@](C)(O)[C@H](C)C2)n1`, the “Percent Effect” value is 23.29%.

Take `CCCNC(=O)c1cnc2n1CCCC2`: the “Percent Effect” value is on record as -8.644%.

On to `CNC(=O)C(CC(C)C)NC(=O)c1cccc(-c2n[nH]c(C)n2)c1` (centres undefined), for which the “Percent Effect” value is listed as -1%.

As to `N#CCCN(CC1CCOC1)Cn1ccc(-c2cccs2)n1` (centres undefined), the “Percent Effect” value is reported as -0.2132%.

On to `CC(C)CCNC(=O)C(c1cccc(F)c1)N(C)C` (centres undefined), for which the “Percent Effect” value is -2.485%.

For `O=C(COCC1CC1)N1CCN(C(=O)Cc2ccccn2)CC1`, the “Percent Effect” value worked out at 1.286%.

For the compound `CC(C(=O)Nc1ncccn1)N1CCC(n2ccnc2)CC1` (centres undefined), the “Percent Effect” value is on record as -2.043%.

`Cc1cc(C(=O)NCC(c2ccccc2Cl)N2CCOCC2)on1` (centres undefined): the “Percent Effect” value is on record as -6.198%.

On to `Cc1cnn(CC2CCCCN2CC(=O)Nc2nncs2)c1` (centres undefined), for which the “Percent Effect” value is reported as -7.053%.

As for `C[C@]1(O)CN(Cc2cscn2)CC[C@@H]1Oc1cccc(F)c1`, the “Percent Effect” value was found to be 131.8%.

In the case of `CCc1c(C)nn(CC(=O)NC(C)c2n[nH]c(C)n2)c1C` (centres undefined), the “Percent Effect” value was 2.562%.

For the compound `CC(C)N(C(=O)c1csc(-c2ccoc2)n1)C1CCOCC1`, the “Percent Effect” value is -5.774%.

Consider `Cc1nn(C)c(C)c1CCC(=O)N1CCc2sccc2C1`, for which the “Percent Effect” value is listed as 7.197%.

In the case of `CCn1cc(C(=O)NCc2cccnc2N(C)Cc2ccccc2)cn1`, the “Percent Effect” value was 2.697%.

As for `Cc1nc(N2CCC(C(O)c3nccn3C)CC2)c2nc(C)oc2n1` (centres undefined), the “Percent Effect” value is listed as 6.999%.

As for `Cc1cccc(C2CCCN2C(=O)CN(C)S(C)(=O)=O)c1C` (centres undefined), the “Percent Effect” value is recorded as -12.58%.

For `COc1ccc(Cl)cc1CS(=O)(=O)CC(=O)NC(C)CCC(C)C` (centres undefined), the “Percent Effect” value is reported as 2.702%.

As for `CC(C)(C)OC(=O)N1CCCN1C(=O)c1cccc(F)c1F`, the “Percent Effect” value is given as -1.297%.

Consider `O=C(CN1CCN(c2nccs2)CC1)Nc1cccnc1`, for which the “Percent Effect” value was determined as 105.2%.

On to `O=C(NCCN1CCOCC1)c1ccc(-c2ccccc2)[nH]c1=O`, for which the “Percent Effect” value is listed as -12.34%.

For the compound `CCN1CCc2c(sc3c2C(=O)NC(/C=C\c2ccccc2)N3)C1` (centres undefined), the “Percent Effect” value came out at 141.7%.

Regarding `Cc1noc(C)c1CN1CCC2(CC1)C(c1ccccc1)CC(=O)N2C.O=C(O)C(F)(F)F` (centres undefined), the “Percent Effect” value came out at 90.48%.

Regarding `CN(CCc1cnn(C)c1)C(=O)C1COc2ccccc2C1` (centres undefined), the “Percent Effect” value is 12.32%.

With `O=C(Cn1cc(C(=O)O)ccc1=O)Nc1cc(F)ccc1F`, the “Percent Effect” value is listed as -7.497%.

For `O=C(O)c1nc(SCc2ccccc2)ncc1Br`, the “Percent Effect” value turned out to be 220.2%.

As for `O=C(NCCc1nnc2n1CCC2)NCC1(c2ccccc2F)CC1`, the “Percent Effect” value came to 109%.

In the case of `Cc1ccsc1CN(CCCN(C)C)Cc1ccccn1`, the “Percent Effect” value was 97.01%.

Regarding `CCN(C)CC1CCN(S(=O)(=O)c2cc(C)c(F)cc2Cl)C1` (centres undefined), the “Percent Effect” value was 6.524%.

As for `c1cc(-c2noc(C3CCC3)n2)cc(N2CCCCC2)n1`, the “Percent Effect” value is -13.71%.

For `CCc1nc(CN2CCN(C(=O)CCc3ccccc3)CC2)cs1`, the “Percent Effect” value is 19.11%.
